# Measurements as given in PubChem BioAssay AID485273 (Sanford-Burnham Center for Chemical Genomics, 2010).
# The whole screen tested about 330,000 compounds, of which about 1,500 (0.45%) were called active. For the sample, actives were picked, then their nearest neighbours and some compounds at random. Values without a mark were called inactive. Rule as the data show it: active = inhibition above about 45% (passing the limit was not always enough); inconclusive = no clear call, values can overlap the other calls.
# Molecular target: Ubiquitin-conjugating enzyme E2 N (Homo sapiens) (UniProt P61088)
# Test: UBC13 polyubiquitin chain formation inhibitors, primary screen, biochemical, TR-FRET, uHTS (AID 485273)
# Conditions: at 20 µM, stronger effect = higher value
# Ubiquitin-conjugating enzyme E2 N (Homo sapiens), sequence (P61088 whole entry, looked up): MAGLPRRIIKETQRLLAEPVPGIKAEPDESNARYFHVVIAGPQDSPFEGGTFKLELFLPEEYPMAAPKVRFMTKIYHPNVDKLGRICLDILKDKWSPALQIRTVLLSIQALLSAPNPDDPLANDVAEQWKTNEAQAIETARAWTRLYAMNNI
row,SMILES,inhibition
1,COc1ccc2sc(-c3ccc(S(C)(=O)=O)cc3)c(C#Cc3cncn3C)c2c1,47.1% (active)
2,C#CCOCCOCCOCCNc1nc(N2CCN(C(=O)[C@H](CCC(=O)O)n3cc(C(N)CO)nn3)CC2)nc(N2CCN(C(=O)[C@H](CCCCN)n3cc(C(N)[C@H](C)CC)nn3)CC2)n1 (some centres not stated),5.8%
3,CC(=O)N1CCC(N(C(=O)Nc2ccc(Cl)cc2)C(C)C)CC1,-2.5%
4,COc1ccccc1-c1sc2ccccc2c1C#CC1(O)CCCCC1,-2.3%
5,O=C(COC(=O)Cn1cnc2ccccc2c1=O)NCC12CC3CC(CC(C3)C1)C2,17.4%
6,Cc1nnc(SC(C)C(=O)Nc2ccc(S(=O)(=O)NC3CCCCC3)cc2)s1 (configuration not stated),-0.1%
7,CCCCN(CCCC)CCC(O)c1cc2c(Cl)cc(Cl)cc2c2cc(C(F)(F)F)ccc12 (configuration not stated),51.7% (active)
8,CCOc1ccc(C(C(=O)NC2CCCC2)N(C(=O)c2snc(C(N)=O)c2N)C2CCCC2)cc1 (configuration not stated),5.2%
9,COc1ccc(N(C(=O)c2snc(C(N)=O)c2N)C(C(=O)NC2CCCC2)c2ccc(C)o2)c(OC)c1 (configuration not stated),12.9%
10,O=C(CCC(=O)c1ccccc1)NCc1cccc(C(F)(F)F)c1,-0.5%
11,O=C(COC(=O)/C=C/c1nc2ccccc2s1)Nc1ccccc1Oc1ccccc1,-4.1%
12,O=C(NCC(c1cccs1)N1CCOCC1)c1cc(-c2ccccn2)nc2ccccc12 (configuration not stated),1.9%
13,CCOC(=O)c1[nH]cnc1C(=O)Nc1ccccc1C,-4.7%
14,CCCCNc1nc2c(c(=O)n(C)c(=O)n2C)n1Cc1cccc(OC)c1,21.5%
15,OCCN(Cc1ccccc1)Cc1ccc(Cl)cc1,5.2%
16,CC1CC(C)(C)n2c(O)c(N=NC(N)=S)c3cccc1c32 (configuration not stated),92.1% (active)
17,O=C(CCNS(=O)(=O)c1ccc(Br)cc1)NCC1CCCO1 (configuration not stated),1.5%
18,CCCN1CCN(C(=O)CCCNC(=O)c2ccc(Cl)cc2)CC1,-6.8%
19,COc1ccc(N2CCN(CCNC(=O)Nc3cc(Cl)ccc3Cl)CC2)cc1,5.5%
20,Cc1cccc(N2CCN(C(C)C(=O)N3CCc4ccccc43)CC2)c1C (configuration not stated),-1.5%
21,CC(C)OCCCNC(=O)CN1C(=O)/C(=C/c2ccccc2F)Oc2ccccc21,1%
22,CCOCCCNS(=O)(=O)Cc1ccccc1,-13.7%

row,SMILES,inhibition
1,COc1ccc(-n2nnnc2CNC(=O)c2ccc3ccccc3c2)cc1,-2.4%
2,Cc1cc(C)c(S(=O)(=O)c2ccccc2)c(OC(=O)c2c(F)cccc2Cl)n1,2.7%
3,N#Cc1c(-c2ccc(Cl)cc2)c2c([nH]c1=S)CCCC2,47.4% (active)
4,O=C1C(=O)N(c2ccccc2)c2ccccc21,-10.7%
5,COc1ccccc1C(=O)N1C(CC(=O)Nc2ccccc2C)C(=O)NC2CCCCC21 (configuration not stated),-2.3%
6,O=c1cc(CO)oc(C(Nc2cccc(C(F)(F)F)c2)c2ccccn2)c1O (configuration not stated),97.1% (active)
7,CCn1c(SCC(=O)NCC2CCCO2)nc2ccccc21 (configuration not stated),5.4%
8,Cc1ccc(NC2=C(Cl)C(=O)OC2OC(=O)c2ccccc2C)cc1 (configuration not stated),53.9% (active)
9,CCOC(=O)c1ccccc1NC(=O)COC(=O)C(Cc1c[nH]c2ccccc12)NC(C)=O (configuration not stated),3.4%
10,C#CCOCCOCCOCCNc1nc(N2CCN(C(=O)CCCCCCCCCCNC(=O)Cn3cc(CCCCCN)nn3)CC2)nc(N2CCN(C(=O)CCCCCCCCCCNC(=O)[C@H](CO)n3cc(CCCSC)nn3)CC2)n1,128% (active)
11,C#CCOCCOCCOCCNc1nc(N2CCN(C(=O)C(Cc3ccc(O)cc3)n3cc(C(N)CC(C)C)nn3)CC2)nc(N2CCN(C(=O)C(Cc3ccc(O)cc3)n3cc(C(N)C(C)CC)nn3)CC2)n1 (configuration not stated),45.5% (active)
12,CCCCn1c(N)c(N(CC)C(=O)c2ccccc2C(F)(F)F)c(=O)[nH]c1=O,-4.3%
13,Cc1c(C(=O)N2CCN(c3ccc(F)cc3)CC2)oc2c1C(=O)CCC2,3.2%
14,Cc1cc2oc3ccc(NCCC4CCCN4C)cc3c(=O)c2cc1C (configuration not stated),33.1%
15,COc1cccc(OCc2cc(/C=N/NC(=O)c3nc(Cl)c(Cl)c(N)c3Cl)ccc2OC)c1,-21.4%
16,C#CCOCCOCCOCCNc1nc(N2CCN(C(=O)[C@H](CCC(=O)O)n3cc(CN)nn3)CC2)nc(N2CCN(C(=O)[C@H](CCC(=O)O)n3cc(CN)nn3)CC2)n1,2.2%
17,CCN(CC(=O)NCc1cccs1)C(=O)c1ccccc1F,-3.4%
18,OCC1(CCOc2ccccc2)CCN(Cc2cn[nH]c2-c2ccccc2)CC1,2.5%
19,NCC(=O)c1cccc2ccc[n+]([O-])c12,-7.7%
20,C=CCN1C(=O)C(Cc2ccc(OCC)cc2)SC1=Nc1ccc(C(=O)O)cc1 (configuration not stated),7.8%
21,COc1cc(OC)cc(-c2sc3ccc(OC)cc3c2-c2ccc3cc[nH]c3c2)c1,9.4%
22,COc1cccc2sc3cc(NCC[C@@H]4CCCN4C)ccc3c(=O)c12,45.1% (active)

row,SMILES,inhibition
1,COc1ccc(N2CCN(C(=O)CNC(=O)c3ccc(C(C)(C)C)cc3)CC2)cc1,12.3%
2,C#CCOCCOCCOCCNc1nc(N2CCN(C(=O)CCCCCCCCCCNC(=O)[C@H](CCCCN)n3cc(C)nn3)CC2)nc(N2CCN(C(=O)CCCCCCCCCCNC(=O)[C@H](CO)n3cc(CCCSC)nn3)CC2)n1,121% (active)
3,CCOc1ccc2nc(N(CCCN(C)C)C(=O)c3ccc(C(=O)c4ccccc4)cc3)sc2c1,87.8% (active)
4,COc1cccc(CN(C)CC(O)COC(c2ccccc2)c2ccccc2C)c1 (configuration not stated),19.2%
5,COc1ccc(-c2nnc3ccc(SCc4ccccc4)nn23)cc1,49.1% (active)
6,COc1ccc(N(C(=O)c2snc(C(N)=O)c2N)C(C(=O)NC2CCCC2)c2ccco2)cc1OC (configuration not stated),80.3% (active)
7,CCCn1c(SCC(=O)Nc2cccc(C(=O)OCC)c2)nnc1-c1ccoc1C,11.9%
8,CCN1CCN(CCNC(=O)c2ccc(/C=C3/Sc4ccccc4N(Cc4cccc(C)c4)C3=O)cc2)CC1,50.8% (active)
9,CC(C)(C)NC(=O)C(c1ccc(Cl)cc1)N(CCO)C(=O)c1snc(C(N)=O)c1N (configuration not stated),5.2%
10,CC(C)NC(=O)C(c1ccc(F)cc1)N(C(=O)CCC(=O)Nc1ccccn1)c1ccccc1F (configuration not stated),2.6%
11,CC1CN(C(=O)CCC(=O)NC2CCN(Cc3ccccc3)CC2)c2ccccc2O1 (configuration not stated),4.7%
12,O=C(NCC(=O)N(Cc1cccs1)C(C(=O)NC1CCCCC1)c1ccco1)c1cccs1 (configuration not stated),-5.1%
13,COc1ccc(S(=O)(=O)N2CCN(CC(=O)NCC3(N4CCOCC4)CCCCC3)CC2)cc1,-8.4%
14,OCCCNc1nccc(-c2cc(Nc3cccc(Cl)c3)ncn2)n1,35.7%
15,Cc1ccc(N(C(=O)Cc2cccs2)C(C(=O)NCC2CCCO2)c2ccncc2)cc1 (configuration not stated),-4.7%
16,COC(=O)c1ccccc1NC(=O)C1CCN(C(=O)N2CCOc3ccccc32)CC1,6.2%
17,CCN(CC)S(=O)(=O)c1cc(C(=O)Nc2ccccn2)ccc1C,-8.9%
18,Cc1cccc(OCC(O)CN2CCN(CCN3C(=O)c4cccc5cccc(c45)C3=O)CC2)c1C (configuration not stated),83% (active)
19,CCn1ncc(CNC(=O)C2(C)CC2(Br)Br)c1C (configuration not stated),-4.3%
20,CCN(CC)CCC(c1cc(OC)c(OC)c(OC)c1)c1c(OC)cc(OC)c2c(-c3ccccc3)cc(=O)oc12 (configuration not stated),50.2% (active)
21,CC(=O)NCCNC(=O)c1cc(-c2cccc3ccccc23)nc2ccccc12,8.4%
22,CCOc1ccc(-n2c(N)c(C(=O)NCC3CCCO3)sc2=S)cc1 (configuration not stated),3.2%

row,SMILES,inhibition
1,CCOC(=O)c1c(S(=O)(=O)Nc2cccc(Cl)c2)c(C)n(C)c1C,-2.9%
2,CCOc1cc(C(C(=O)NCC2CCCO2)N(C(=O)Cn2nnc3ccccc32)c2cccc(OC)c2)ccc1O (configuration not stated),4%
3,CCCN(C(=O)CSc1nnc(N)s1)c1c(N)n(Cc2ccccc2)c(=O)[nH]c1=O,0.1%
4,COc1ccccc1C(=O)NC(CCSC)C(=O)NNC(=O)c1csc(N2CCOCC2)n1 (configuration not stated),4.2%
5,O=C(NCc1ccco1)c1ccc(NS(=O)(=O)c2cccc([N+](=O)[O-])c2)cc1,-4.6%
6,CC1(C)NC(=O)N(CC(=O)Nc2cc(C(F)(F)F)cc(C(F)(F)F)c2)C1=O,0.4%
7,CC(C)Nc1ccc(-n2nc3ccccc3[n+]2[O-])cc1,0.3%
8,CCOCCCNC(=O)c1cn(CC(C)C)c(=O)c2c1c1ccccc1n2C,51.1% (active)
9,O=C(Nc1ccc([N+](=O)[O-])cc1)OCCc1ccccn1,-7.9%
10,CCCCNC(=O)c1ccc(-n2c(=S)[nH]c3ccccc3c2=O)cc1,43.8%
11,FC(F)(F)c1cccc(Nc2ncnc3ccccc23)c1,11.1%
12,Cc1ccccc1C(=O)OC1OC(=O)C(Cl)=C1Nc1ccccc1 (configuration not stated),78% (active)
13,S=C(c1ccc(-c2ccccc2)o1)N1CCCCC1,-13.9%
14,Cc1ccc(NC(=O)c2sc3nc(N)c(C#N)cc3c2N)cc1,1%
15,CCCNC(=O)NC(=O)COC(=O)CC(NC(N)=O)c1ccc(Cl)cc1 (configuration not stated),1%
16,CN(C)c1nc(N)nc(Cn2nnc(-c3ccc(C(F)(F)F)cc3)n2)n1,4%
17,C=CCN(CC=C)CCOc1ccccc1[N+](=O)[O-],3.5%
18,CCN1C(=NCC(C)C)N[C@@H](CCc2ccccc2)[C@H](C(=O)NCC(C)C)[C@H]1C,15.8%
19,COc1ccc(C(C(=O)NC2CCCCC2)N(C(=O)c2snc(C(N)=O)c2N)c2ccccc2OC)cc1 (configuration not stated),8.5%
20,Cc1ccccc1CN1C(=O)c2ccccc2Sc2ccc(C(=O)NCCCN3CCOCC3)cc21,15.4%
21,CCOC(=O)c1ccc(Nc2cc3ccccc3c(=O)[nH]2)cc1,-38.5%
